Assay outcomes: PubChem, National Center for Advancing Translational Sciences (NCATS)
IL1B secr inh – inhibitors of inflammasome signaling (IL-1 beta secretion); 4.7% of 360,000 active; activity change, % at 57.5 µM; THP-1 LPS/ATP IL-1B secretion, AlphaLISA, 16 h; stronger effect = lower value; in the data active = activity change below about -50%; inconclusive = mostly about -30% to -49%
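THP-1 cells pretreated 1 hr with compounds (up to 57.5 uM final), then stimulated with LPS (250 ng/mL final) plus ATP (1.25 mM final); secreted IL-1B measured by AlphaLISA after 16 hr, decreased signal indicating inhibition.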
HT1080-NT tox – kills 2HG-producing HT-1080-NT fibrosarcoma cells; HT-1080-NT fibrosarcoma viability, CellTiter-Glo ATP luminescence, 48 h; Potency, µM (titrated, usually from 46.1 µM), for inactives: at the top dose activity, negative = less viability, most hits filed as cytotoxic; 1.6% of 360,000 active; AID 686970;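 note: NT is the 2HG producing partner of a matched IDH1 knockdown line; potency is the fitted concentration of half-maximal effect; 0% = DMSO-treated cells and -100% = media-only wells without cells; nearly all actives have a fitted effect of over 55% in size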
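A 48-hour cytotoxicity screen used HT-1080-NT cells plated 2 hours before compound delivery. ATP-based CellTiter-Glo luminescence measured viability, normalized to DMSO and no-cell controls.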
HT1080 IDH1KD tx – toxicity to HT-1080 IDH1 knockdown cells (counter line); HT-1080 IDH1 knockdown viability, ATP luminescence, 48 h; Potency, µM (doses to about 46.1 µM), without a hit: top-dose activity, negative = toxicity, actives largely listed as cytotoxic; 2% of 360,000 active; AID 686971;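 note: potency is the fitted concentration of half-maximal effect; 0% = DMSO wells and -100% = cell-free medium wells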
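After a 2 h attachment period, IDH1KD HT-1080 cells took pin-transferred compound for 48 h at 37 °C; ATP-based luminescence after 10 min room-temperature reagent incubation reported viability.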
uPA generation – cell surface uPA generation inhibition | cell surface uPA generation assay, qHTS | Potency, µM (titrated, usually from 38.3 µM), for the others: at the highest dose activity change, negative = inhibition, actives largely listed as inhibitors | 0.31% of 330,000 active | AID 540303; active = well fitted inhibition curve with a large enough effect; inconclusive = small, poorly fitted or top-dose-only effect; inactive = no such curve, though single readings can be large or run the other way; tested in mouse RAW 264.7 cells; note: potency is the fitted concentration of half-maximal effect; nearly all actives have a fitted effect of over 55% in size
TDP1 cell noCPT – qHTS for Inhibitors of human tyrosyl-DNA phosphodiesterase 1 (TDP1): qHTS in cells in absence of CPT; DT40 Tdp1-/- hTDP1 cells, no CPT, ATP luminescence, 48 h; Potency, µM (doses to about 46.2 µM), for the others: at the highest dose activity change, negative = growth inhibition, hits mostly inhibitors; 15% of 420,000 active; AID 686978, 2013; note: potency is the fitted concentration of half-maximal effect; nearly all actives have a fitted effect of over 55% in size
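DT40 Tdp1-/-;hTDP1 cells, no CPT (DMSO vehicle only), 400 cells/well; compounds pin-transferred; ≥48 hr, 37 °C; CellTiter-Glo 30 min RT dark, luminescence read.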
DT40 TDP1 CPT – DT40-hTDP1 cell growth loss with CPT; chicken DT40 Tdp1-/-;hTDP1 cells + 20 nM CPT, ATP luminescence, 48 h; Potency, µM (titrated, usually from 46.2 µM), without a hit: top-dose activity change, negative = growth inhibition, usual class: inhibitors; 12% of 420,000 active; note: potency is the fitted concentration of half-maximal effect; nearly all actives have a fitted effect of over 55% in size
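Chicken DT40 Tdp1-/- cells complemented with human TDP1, 400 cells/well, exposed to compounds plus 20 nM camptothecin for at least 48 h at 37 C; viability read as ATP content by CellTiter-Glo luminescence.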
* marks the source's active call; other numbers are inactive results; i = inactive; ? = inconclusive; . = not tested or not shown. Hits are enriched below; roughly 19% of the tested compounds scored in any of these assays. Unless noted, calls come from the whole dose curve; as a rule, active = well fitted curve in the direction sought with a large enough effect; inconclusive = small, poorly fitted or top-dose-only effect, or another doubt; inactive = no such curve, though single readings can be large; an effect the other way counts as inactive or inconclusive. Unless noted, % is set by controls: 0 for no effect and ±100 for the full control effect.

SMILES	IL1B secr inh	HT1080-NT tox	HT1080 IDH1KD tx	uPA generation	TDP1 cell noCPT	DT40 TDP1 CPT
O=C(CSc1nnc(-c2ccccc2Cl)o1)Nc1ccccn1	-1.6	-3.1%	-0.7%	10µM*	?	?
Cc1cccc(NC(=O)c2sc(Cl)nc2-c2ccccc2)c1	0.0	-0.9%	-11.8%	-9.1%	18.4µM*	?
CN(C)CCN1CCN(C(c2ccnc3ccccc23)c2nnnn2-c2ccc3c(c2)OCCO3)CC1 (stereo not drawn)	-10.4	-25.8%	-1.9%	.	16.4µM*	-23.1%
COc1ccc(NC(=O)CC2C(=O)N(C)C(=S)N2Cc2ccc3c(c2)OCO3)cc1 (stereo not drawn)	12.0	-5.7%	-7.5%	2.2%	-2.0%	1.5%
Cc1c(NC(=O)[C@@H](NC(=O)c2ccc(Cl)c([N+](=O)[O-])c2)C(C)C)c(=O)n(-c2ccccc2)n1C	-93.6*	-1.8%	-0.1%	-1.3%	?	2.6%
CS(=O)(=O)c1sc(C#N)c2c1C(=O)CC(c1ccccc1)C2 (stereo not drawn)	-112.6*	6.51µM*	23.1µM*	8.91µM*	0.517µM*	0.517µM*
Fc1ccc(N2CCN(c3ncnc4[nH]ncc34)CC2)cc1	.	.	.	.	-21.8%	-27.9%
O=C(Nc1ccccn1)c1cc(-c2cccnc2)nc2ccc(Br)cc12	8.9	?	?	3.0%	?	?
c1nc(SSc2ncnc3nc[nH]c23)c2[nH]cnc2n1	?	2.31µM*	1.3µM*	-9.5%	7.31µM*	5.8µM*
COc1cc2[nH]c(=S)n(C3CCN(Cc4ccccc4)CC3)c(=O)c2cc1OC	22.7	3.8%	4.9%	4.0%	18.4µM*	?
O=C1NC[C@H](Cc2ccc(O)cc2)N(C[C@H]2CCCN2C[C@H](Cc2ccc(O)cc2)N2C[C@H](Cc3ccc(O)cc3)N(CCc3ccccc3)C(=O)C2=O)C1=O	-3.6	12.9%	4.7%	.	-0.3%	-14.2%
CCC(C(=O)NCc1ccco1)N(C(=O)CNS(=O)(=O)c1ccccc1)c1ccccc1C (stereo not drawn)	-13.8	-0.8%	-0.4%	4.1%	-17.4%	11.6%
COc1ccccc1NC(=O)COc1ccc(C(=O)NCc2ccccc2)cc1OC	?	-3.3%	-13.9%	30.4%	?	?
Nc1ccc(Cc2nc3c(ccc4ccccc43)[nH]2)cc1	11.5	?	?	5.7%	-17.9%	-15.7%
COc1cc(OC)c(OC)cc1/C=C/c1ccc2ccccc2[n+]1C	.	.	.	.	0.708µM*	0.891µM*
O=C(Cn1nc(Cc2cccnc2)c2ccccc2c1=O)Nc1ccc(F)c(Cl)c1	.	.	.	.	16.4µM*	-7.9%
Cn1c(NCc2ccccc2)nc2cc(-c3ccccc3)sc2c1=O	50.7	9.4%	2.0%	.	?	?
COc1cc(OC)c2ccc(=O)oc2c1C(CCN1CCCC(C)C1)c1ccc(N(C)C)cc1 (stereo not drawn)	-9.4	-3.9%	-9.0%	-11.7%	?	20.6µM*
C1=CN2CC=Cc3cc(/C=C/c4ccnc5ccccc45)cc(c32)C1	.	.	.	.	7.08µM*	10µM*
COc1ccc(OC)c(NC(=O)Cn2c(=O)c3cccn3c3ccccc32)c1	.	.	.	.	11.6µM*	?
CCOc1ccccc1C1NC(=O)CCC1[N+](=O)[O-] (stereo not drawn)	5.3	24.8%	2.9%	-0.8%	-1.3%	12.8%
CN(C)CCCNS(=O)(=O)c1cc(Cl)ccc1Cl	13.1	15.6%	-3.0%	.	-0.5%	-4.6%
O=C(Nc1ccc(F)cc1)C1C2CCC3C(CCC21)C3(Cl)Cl (stereo not drawn)	.	-2.6%	0.9%	2.9%	18.4µM*	?
C=Cc1ccc(S(=O)(=O)O)cc1	.	.	.	.	-12.2%	1.6%
O=P(O)(O)C(O)(Cn1ccnc1)P(=O)(O)O	.	.	.	.	-1.9%	3.9%
SMILES	IL1B secr inh	HT1080-NT tox	HT1080 IDH1KD tx	uPA generation	TDP1 cell noCPT	DT40 TDP1 CPT
CC(=O)c1cccc(NC(=O)C2Cc3c(-c4cccc(C(C)=O)c4)ccnc3O2)c1 (stereo not drawn)	-0.1	-25.4%	-15.3%	.	14.6µM*	16.4µM*
O=C(NC(c1ccccc1)c1ccsc1)C1CCN(Cc2ccccc2)CC1 (stereo not drawn)	48.9	-4.7%	6.6%	.	?	?
O=C(NC(=S)NNC(=O)c1ccco1)c1ccc(F)cc1	18.1	-28.4%	?	-0.5%	16.4µM*	?
COc1cccc(N(CC(=O)N2CCN(c3ccccc3OC)CC2)S(C)(=O)=O)c1	0.0	0.0%	-0.5%	2.2%	?	-8.9%
COc1ccc2c(c1)c1c(c(=O)n(Cc3ccccc3)c(=O)n1CC(=O)Nc1cc(C)cc(C)c1)n2C	.	.	.	.	-24.9%	?
O=C(Nc1cccc(S(=O)(=O)N2CCCCCC2)c1)C1CCC1	-5.4	6.3%	1.7%	?	?	-11.0%
COc1ccc(/C=N/NC(=O)C(=O)N2CCCCCC2)cc1O	-10.5	0.5%	12.8%	-2.9%	-4.1%	0.5%
Cc1ccccc1/C=C/c1cccc[n+]1C	-11.8	?	?	-16.7%	?	?
O=C1N(c2ccccc2)C[C@@H]2C[C@@H](c3cc4ccccc4o3)N3CCC[C@@]123	-103.0*	?	0.581µM*	-16.3%	23.1µM*	-5.3%
CCCCN(C)CCCNC(=O)C1CCN(S(=O)(=O)CCC)CC1	.	.	.	.	-7.0%	-10.0%
O=C(CCC1CCCC1)Nc1cc(Cl)ccc1N1CCOCC1	-56.5*	-1.5%	-8.2%	21.0%	?	?
CCN1C(=O)S/C(=C/c2ccsc2)C1=O	-25.7	4.3%	-0.5%	0.3%	-20.0%	-10.2%
O=C(CCCCCn1c(=S)[nH]c2cc3c(cc2c1=O)OCO3)N1CCN(c2ccccc2)CC1	25.0	5.7%	18.4%	-5.5%	-11.0%	?
COc1cc(C(=O)NC2CCCc3ccccc32)cc(OC)c1C (stereo not drawn)	43.6	-29.9%	-20.9%	5.4%	?	?
CC(C)(C)S(=O)N1Cc2cc(C(=O)NCC(F)(F)F)nc(-c3cccc(-c4cccc(F)c4)c3)c2[C@H]1CCO (stereo partly drawn)	?	-19.0%	-28.2%	.	20.6µM*	?
CC12CCC(=O)C=C1CCC1C2C(=O)CC2(C)C1CCC2(O)C(=O)CO (stereo not drawn)	20.0	4.4%	0.1%	-6.9%	-6.4%	-6.7%
COC(=O)[C@]12CCCCC=C1N(Cc1ccc3c(c1)OCO3)C(=O)[C@H](CC(=O)N1CCN(C(=O)C3CC3)CC1)C2	-2.8	1.2%	-1.2%	.	?	?
COCCCNC(=O)C[C@H]1C[C@H](C(=O)N(C(C)C)C(C)C)[C@@]2(C)c3[nH]c4cc(-c5ccco5)ccc4c3CCN2C1=O	?	-3.0%	1.2%	18.1%	23.1µM*	16.4µM*
CCCN1CCC(=NNc2ccc(S(=O)(=O)N(CC)CC)cc2[N+](=O)[O-])CC1	-0.8	8.2µM*	5.8µM*	-12.8%	2.59µM*	2.06µM*
